Among all 2,500 compounds or so, about 1,100 (44%) were called active. So high a share suggests a set chosen from earlier hits. The list shows a part of the results. Unmarked numbers belong to inactive results.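 Rule for the calls: active = inhibition above 50% at 4 µM in the single-point screen; inactive = inhibition of 50% or less.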
test: TNF-a-driven NF-kB reporter inhibitors, primary screen, selectivity assay for NOD1/NOD2 signaling inhibitor project, cell-based, HEK293T NF-kB-Luc, luminescence (AID 1852); details: TNF-a induced, 14 h, at 4 µM, active compounds read high

Row | SMILES | inhibition
1 | O=[N+]([O-])c1cc(-c2nc3nc4ccccc4nc3n2CCc2ccccc2)cc([N+](=O)[O-])c1 | -12.4%
2 | Cc1ccc(/C=C2/SC(=S)N(c3ccc(S(=O)(=O)Nc4nccs4)cc3)C2=O)cc1 | 21%
3 | Nc1cc2ccncc2c2ccccc12 | 90.8% (active)
4 | O=C(Nc1nc2cc3c(cc2s1)OCCO3)C1=COCCO1 | 22.7%
5 | c1csc(Cc2nn3c(-c4ccncc4)nnc3s2)c1 | 42.2%
6 | COc1cc(/C=N/NC(=O)c2cc(-c3ccc4c(c3)OCO4)n[nH]2)ccc1O | 55.4% (active)
7 | CS(=O)(=O)Nc1ccccc1C(=O)Nc1cc(Cl)cc(Cl)c1 | 74.6% (active)
8 | Cc1noc(C)c1S(=O)(=O)N1CCCC(C(=O)NCc2ccccc2Cl)C1 (centres undefined) | 21.1%
9 | O=C(NCCc1ccccc1F)c1ccc2c(c1)OCCO2 | 80.8% (active)
10 | CCCCNC(=S)Nc1ccc(C(F)(F)F)cc1 | -47.5%
11 | O=[N+]([O-])c1cc(/C=N/Nc2nc3ccccc3[nH]2)c(O)cc1O | 66.5% (active)
12 | COc1cc(S(=O)(=O)NCc2ccncc2)ccc1Br | 45.8%
13 | Cc1cccc(N2CCN(C(=O)C3CCN(c4ncnc5c4nc4n5CCCCC4)CC3)CC2C)c1 (centres undefined) | 33.7%
14 | O=C(Nc1ccc(S(=O)(=O)Nc2ccc(F)cc2)cc1)c1ccc(CN2CCOCC2)cc1 | 61.1% (active)
15 | O=C1NC(=O)/C(=C/c2ccccc2Oc2ccc(Cl)cc2)S1 | -26.6%
16 | CCOc1cc(/C=C2\CN(CC)C/C(=C\c3ccc(O)c(OCC)c3)C2=O)ccc1O | 96.7% (active)
17 | CC1(C)CC(N2CCN(C(c3ccccc3)c3ccccc3)CC2)=CC(=[N+]2CCCCC2)C1 | 80.1% (active)

Row | SMILES | inhibition
18 | Cc1ccc(C)c(Oc2cc(NC(=O)CCCn3nc(C)c([N+](=O)[O-])c3C)cc([N+](=O)[O-])c2)c1 | -13.6%
19 | Cc1cc(C)nc(N/N=C/c2c[nH]c3ccccc23)n1 | 29%
20 | O=C1C=C(Nc2ccccc2O)c2ccccc2C1=O | 38.6%
21 | O=C(NCCc1ccccc1)c1ccc2c(c1)OCCCO2 | 100% (active)
22 | Cc1nc(SCC(=O)Nc2nc3ccccc3s2)c(C#N)c(C)c1C | 61.7% (active)
23 | Cc1ccc(CC(=O)Nc2ccncc2)cc1 | 38.6%
24 | CCCc1nnc(NC(=O)c2nc(S(=O)(=O)Cc3cccc(C)c3)ncc2Cl)s1 | 61.3% (active)
25 | CC1(c2ccccc2)CC(C)(C)N2C(=O)/C(=C3\SC(=S)NC3=O)c3cccc1c32 (centres undefined) | 84.3% (active)
26 | CN(C)S(=O)(=O)Oc1ccc(C(=O)Nc2cccc(C(F)(F)F)c2)cc1 | 36.5%
27 | O=C(/C=C/c1ccco1)Oc1cc(Br)cc(/C=N/NC(=O)c2ccccc2O)c1 | 44.6%
28 | O=S1(=O)C=C(Sc2nnc(-c3ccccc3)o2)c2ccccc21 | 70.6% (active)
29 | CCOC(=O)C1=C(Cc2ccc(Cl)cc2)C(=O)c2ccccc2C1=O | 7.7%
30 | CS(=O)(=O)c1ccc2nc(NC(=O)c3cccc(NS(=O)(=O)c4ccc(F)c(F)c4)c3)sc2c1 | -0.8%
31 | CCCc1ccc(-c2c(C)sc(NC(=O)c3ccnn3C)c2C#N)cc1 | 86.3% (active)
32 | COc1cccc(/C=C2/SC(=S)N(CCCC(=O)Nc3ccc(O)cc3)C2=O)c1 | 19.5%
33 | O=S(=O)(Nc1cccc2cccnc12)c1ccccc1 | -4%
34 | Cc1nc(N2CCN(C(=O)COc3ccccc3)CC2)c2c(C)c(C)sc2n1 | 23.4%
